Laboratory results: PubChem BioAssay (NCI)
Compounds without any hit were thinned out: in the full panel of roughly 83,000, 20% have a hit.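 Activity criterion: percent growth below 10, measured after cells in 96-well plates were exposed to a single compound concentration for 48 hours.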 Active and inactive are the calls of the source.

System: MDA-MB-468 breast
Assay: NCI-60 one-dose screen, 48 h (100 = growth as untreated, 0 = no growth, -100 = all killed)
Conditions: 10 µM unless noted

SMILES | growth
Cc1ccc(-c2cc3nc(-c4ccccc4)nc(C(Cl)Cl)n3n2)cc1 | -61.4% (active)
O=C1NC(=O)N(Cc2ccccc2)CC1Br (configuration not stated) | 104% (inactive)
CCO/C=N/C1=C(C#N)C(c2ccc(OC)cc2)c2sc3c(CC)cccc3c2O1 (configuration not stated) | -21.1% (active)
NC1=NN(O)C2=CC([N+](=O)[O-])C=CC2=N1 (configuration not stated) | 107% (inactive)
Cn1cc(-c2nonc2-c2c[nH]c3ccc(F)cc23)c2cccnc21 | -7.39% (active)
CO[C@H]1/C=C/C=C/C=C/C[C@H](OC(=O)[C@@H](C)NC(=O)C2CCCCC2)[C@H](C)[C@@H](O)/C(C)=C\CCC2=CC(=O)C=C(NC(=O)C1)C2=O | -40.9% (active)
Cc1c(CC(=S)N2CCOCC2)nnn1-c1cccc(C(F)(F)F)c1 | 117% (inactive)
O=C1/C(=C/C=C/c2ccco2)SC(=S)N1C1CCCCC1 | 43.4% (inactive)
O=C1Nc2ccccc2C1(c1c[nH]c2ccccc12)c1c[nH]c2ccccc12 | -23.3% (active)
O=S(=O)(NCCCNc1cc(-c2cn(-c3ccccc3)nc2-c2cccc(O)c2)ccn1)c1ccc(C(F)(F)F)cc1 | 3.04% (active)
CN(C)[C@@H]1C(=O)C(C(N)=O)=C(O)[C@@]2(O)C(=O)C3=C(O)c4c(O)cc(CN5CCc6ccccc6C5)c(Cl)c4C[C@H]3C[C@@H]12 | -46.8% (active)
[2H]C1([2H])NC([2H])([2H])C([2H])([2H])N(c2ccc(Nc3ncc4cc(C(=O)N(C)C)n(C5CCCC5)c4n3)nc2)C1([2H])[2H] | 99.5% (inactive)
CCn1c(Cc2ccccc2Nc2c(Cl)cccc2Cl)nnc1SCC(=O)NN1C(=O)/C(=C/c2cccc(OC)c2OC)SC1=S | 99.5% (inactive)
O=C1Nc2c(ccc(Cl)c2Cl)/C1=C\c1cc(C(F)(F)F)cc(C(F)(F)F)c1 | 7.18% (active)
COc1ccc(S(=O)(=O)Nc2cc(/C=C\c3cc(OC)c(OC)c(OC)c3)cc(OC)c2OC)cc1 | 19.5% (inactive)
O=c1cc(CP(=O)(O)O)c2cc(O)c(-c3ccccc3)cc2o1 | 99.1% (inactive)
COc1cc2c(cc1-c1c(C)noc1C)ncc1nc(C3CCCCC3)n(C3CCC(OC(F)F)CC3)c12 (configuration not stated) | 29.8% (inactive)
CCOC(=O)c1c[nH][nH]c1=O | 93.8% (inactive)
CCOC(=O)c1cc(C(=O)c2cc(OC)c(OC)c(OC)c2)n2ccc(-c3cc[n+](CC(=O)c4cc(OC)c(OC)c(OC)c4)cc3)cc12 | 43.2% (inactive)

SMILES | growth
COc1cc(-c2[nH]ncc2Nc2ccc(Cl)cc2)cc(OC)c1OC | 55.7% (inactive)
O=S(=O)(NCCNc1nccc(-c2c(-c3ccccc3)nc3sccn23)n1)c1ccc(O)cc1 | 19.9% (inactive)
Cc1cc(Cc2ccccc2)c(O)c(Cc2ccccc2)c1 | 95.8% (inactive)
COc1ccc(NC(=O)CSc2nc(C)c(C(C)=O)n2-c2ccc(Cl)cc2)cc1 | 98.8% (inactive)
NS(=O)(=O)c1ccc(-n2nc(-c3ccc(Br)cc3)ccc2=O)cc1 | 66% [100 µM] (inactive)
N#Cc1c(NC(=O)NCc2ccccc2)sc2c1CCCCC2 | -25.9% (active)
CN(C)CCCN1c2ccccc2CCc2ccccc21 | 39.6% (inactive)
N=C(N)c1ccc(-c2ccc(-c3ccccc3)o2)cc1 | -68.6% (active)
CC(O)CNC(Cc1ccccc1)c1ccc2c(c1)OCO2 (configuration not stated) | 101% (inactive)
O=C1/C(=C/c2ccccc2)CCc2nc3ccccc3c(/C=C/c3ccc(Cl)cc3)c21 | 83.5% (inactive)
COc1ccc(NC(=O)Cn2cc(CN3C(=O)c4ccc([N+](=O)[O-])cc4C3=O)nn2)cc1 | 110% (inactive)
Clc1cccc(C2Cc3cnccc3-c3[nH]c4ccncc4c32)c1 (configuration not stated) | 5.96% (active)
CSc1nc(Nc2cccc(NC(=O)/C(C#N)=C/c3c(Cl)cccc3Cl)c2)c(C#N)c(-c2cccc([N+](=O)[O-])c2)n1 | 36.9% (inactive)
O=C(Nc1ccc(-c2nc3cc4ccccc4cc3[nH]2)cc1)c1cccc(Br)c1 | 48.3% (inactive)
COc1ccc(-c2nc(-c3nc4ccc(OC)cc4[nH]3)cc3c2[nH]c2ccccc23)cc1 | 59.6% (inactive)
CN(C)CCC(=O)C1CC1 | 104% (inactive)
COc1cccc(-c2nc3sccn3c2-c2ccnc(NCCNS(=O)(=O)c3cccc(F)c3)c2)c1 | 25.6% (inactive)
Cc1cc(C(=O)NOCCO)c(Nc2ccc(I)cc2F)n(C)c1=O | 114% (inactive)
